Drawing on PubChem BioAssay (NCATS), this text covers Potency for 35 compounds.

Assay [1] is described as follows: qHTS of pediatric cancer cell lines to identify multiple opportunities for drug repurposing: Confirmatory screen for A673 cells (AID 1347110).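 Note: cells exposed to compound for 48 h before the viability read; nearly all actives have a fitted effect of over 65% in size.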 Note: potency is the fitted concentration of half-maximal effect. The note with it: A673 Ewing sarcoma cell viability; series mostly up to 45.9 µM. The method in brief: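 Concentration-response curves came straight from titrations: 11 points (0.78 nM to 46 µM) for MIPE and several concentrations (0.59 nM to 46 µM) for NPC in primary, 11 points in follow-up. Readout: ATP luminescence at 48 h.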

The nature of assay [2]: qHTS of pediatric cancer cell lines to identify multiple opportunities for drug repurposing: Confirmatory screen for SK-N-MC cells (AID 1347111).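 Note: cells exposed to compound for 48 h before the readout; nearly all actives have a fitted effect of over 70% in size.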 Note: potency is the fitted concentration of half-maximal effect. Particulars: SK-N-MC cell viability; series mostly up to 45.9 µM. The method, boiled down:
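Seed 500-1,000 cells/well; rest 5 h at 37 degrees C. Pin-transfer compounds, 11-point titration. Incubate 48 h. Add CellTiter-Glo, 15 min RT, read luminescence.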
In general terms: Quantitative high-throughput screening tests each substance at several concentrations.

The nature of assay [3]: qHTS of pediatric cancer cell lines to identify multiple opportunities for drug repurposing: Confirmatory screen for BT-12 cells (AID 1347112). Note: potency is the fitted concentration of half-maximal effect.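 Note: viability read after 48 h of compound exposure; nearly all actives have a fitted effect of over 55% in size.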 Particulars: BT-12 rhabdoid tumor cells, viability; series mostly up to 45.9 µM. The method, boiled down:
(§1)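 Cells (500-1,000/well) rested 5 h, then received compounds for 48 h; metabolically active cells were measured by CellTiter-Glo luminescence. Final concentrations spanned up to 46 µM (MIPE, 11-point) or 0.59 nM-46 µM (NPC, 8-point) in primary screens, 11-point in follow-ups.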

A short description of assay [4]: qHTS of pediatric cancer cell lines to identify multiple opportunities for drug repurposing: Confirmatory screen for LAN-5 cells (AID 1347113). Note: nearly all actives have a fitted effect of over 65% in size. Note: potency is the fitted concentration of half-maximal effect. The note with it: LAN-5 neuroblastoma cell viability; series mostly up to 45.9 µM. The method, boiled down:
as §1

Assay [5] in a line: qHTS of pediatric cancer cell lines to identify multiple opportunities for drug repurposing: Confirmatory screen for DAOY cells (AID 1347114). Note: nearly all actives have a fitted effect of over 65% in size. Note: potency is the fitted concentration of half-maximal effect. Particulars: DAOY medulloblastoma cells viability, cytotoxicity qHTS; series mostly up to 45.9 µM. The method, boiled down: (§2)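 Viability measured as metabolically active cells via CellTiter-Glo luminescence following 48 hours of compound exposure, 11-point dilutions in confirmatory testing. 500-1,000 cells/well plated 5 hours before dosing; controls were DMSO and 2.3 µM bortezomib.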

Assay [6] is described as follows: qHTS of pediatric cancer cell lines to identify multiple opportunities for drug repurposing: Confirmatory screen for SJ-GBM2 cells (AID 1347116). Note: nearly all actives have a fitted effect of over 60% in size. Note: potency is the fitted concentration of half-maximal effect. Particulars: SJ-GBM2 glioblastoma cells, viability; series mostly up to 45.9 µM. The method in brief: as §2
Assay [7] in a line: qHTS of pediatric cancer cell lines to identify multiple opportunities for drug repurposing: Confirmatory screen for BT-37 cells (AID 1347117). Note: nearly all actives have a fitted effect of over 55% in size. Note: potency is the fitted concentration of half-maximal effect. The note with it: BT-37 pediatric cancer cells, viability; series mostly up to 45.9 µM. The method in brief:
as §1

A short description of assay [8]: qHTS of pediatric cancer cell lines to identify multiple opportunities for drug repurposing: Confirmatory screen for TC32 cells (AID 1347118).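 Note: cells exposed to compound for 48 h before the read; nearly all actives have a fitted effect of over 65% in size.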 Note: potency is the fitted concentration of half-maximal effect. The note with it: TC32 Ewing sarcoma cells viability qHTS; series mostly up to 45.9 µM. The method, boiled down:
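Luminescent ATP read-out (CellTiter-Glo) of metabolically active TC32 cells after 48 h exposure. Concentration-response curves came from 11-point (MIPE, 0.78 nM–46 µM) or 8-point (NPC, 0.59 nM–46 µM) primary titrations; follow-up used 11 points.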

Assay [9] can be described thus: qHTS of pediatric cancer cell lines to identify multiple opportunities for drug repurposing: Confirmatory screen for MG 63 (6-TG R) cells (AID 1347119). Note: nearly all actives have a fitted effect of over 55% in size. Note: potency is the fitted concentration of half-maximal effect. Particulars: MG-63 (6-TG resistant) osteosarcoma viability; series mostly up to 45.9 µM. The method in brief:
as §1

The nature of assay [10]: qHTS of pediatric cancer cell lines to identify multiple opportunities for drug repurposing: Confirmatory screen for NB-EBc1 cells (AID 1347115).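 Note: cells exposed to compound for 48 h before the viability read; nearly all actives have a fitted effect of over 45% in size.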 The note with it: NB-EBc1 neuroblastoma cells, viability (cytotoxicity); series mostly up to 45.9 µM. The method in brief:
as §1

Results filed as inconclusive are left out. Active and inactive are the calls of the source. Calls come from the whole dose curve; as a rule, active = well fitted curve in the direction sought with a large enough effect; inconclusive = small, poorly fitted or top-dose-only effect, or another doubt; inactive = no such curve, though single readings can be large; an effect the other way counts as inactive or inconclusive.

Regarding `CC1C(=O)OC2C(O)C34C5CC(C(C)(C)C)C36C(OC(=O)C6O)OC4(C(=O)O5)C12O` (stereo unspecified), the Potency in assay [1] was 18.5 µM (active). For the same compound, the Potency entry in assay [2], in [3], in assay [4], in [5], in assay [6] and in assay [7] was “inactive” each time. Besides, the Potency result in [8] and in assay [9] was “inactive” each time.
Turning to `CC1=C[C@@H]2[C@@H]([C@@H](O)C[C@@]3(C)[C@H]2C[C@@H](C)[C@]3(O)C(=O)CO)[C@@]2(C)Cc3cnn(-c4ccccc4)c3C=C12`, the Potency in assay [1] was 23.3 µM (active); in assay [2] it was 9.27 µM (active); in assay [8], 10.4 µM (active). Moreover, the Potency entry in [3] and in assay [5] was “inactive” throughout.
As to `CCN(CCO)CCCOc1ccc2c(Nc3cc(CC(=O)Nc4cccc(F)c4)[nH]n3)ncnc2c1`, the Potency in assay [1] was 10.4 µM (active); in [2] it was 0.104 µM (active); in assay [8], 0.0414 µM (active). For the same compound, the Potency result in [3], in assay [5], in assay [10] and in assay [6] was “inactive” each time.
With `CC1CNc2c(cccc2S(=O)(=O)N[C@@H](CCCN=C(N)N)C(=O)N2CC[C@@H](C)C[C@@H]2C(=O)O)C1` (stereo partly specified), the Potency entry in assay [1], in [3], in assay [5] and in assay [7] was “inactive” throughout. Moreover, in [2], the Potency is 20.8 µM (active).
For the compound `Cc1cccc(-c2[nH]c(C(C)(C)C)nc2-c2ccc3c(c2)OCO3)n1`, the Potency in [1] is 13.1 µM (active); in assay [2] it was 7.37 µM (active); in assay [3], 11.7 µM (active); in assay [4], 2.61 µM (active); in [7], 8.27 µM (active); in assay [8], 7.37 µM (active).
In the case of `C=CC(=O)Nc1cccc(Sc2nc(Nc3ccc(N4CCN(C)CC4)cc3)ncc2Cl)c1`, the Potency in [1] is 4.14 µM (active); in assay [2], 1.04 µM (active); in [3], 23.3 µM (active); in assay [4], 9.27 µM (active); in assay [5] it was 23.3 µM (active); in assay [6], 14.7 µM (active). The figures for the Potency in assay [7] and in [8] were 13.1 µM (active) and 0.737 µM (active), respectively.
As to `C[C@H](c1ccc(F)cc1CCCC(=O)O)N(c1cc(F)ccc1F)S(=O)(=O)c1ccc(Cl)cc1`, in assay [10], the Potency result is “inactive”.
On to `CC[C@H](NC(=O)[C@H](C)NC)C(=O)N1C[C@@H](O)C[C@H]1Cc1c(-c2[nH]c3cc(F)ccc3c2C[C@H]2C[C@H](O)CN2C(=O)[C@H](CC)NC(=O)[C@H](C)NC)[nH]c2cc(F)ccc12`, for which the Potency entry in [10] was “inactive”.
Turning to `Cc1c(C(=O)Nc2ccc(N3C[C@@H](C)O[C@@H](C)C3)nc2)cccc1-c1ccc(OC(F)(F)F)cc1`, the Potency entry in [4] and in assay [6] was “inactive” each time.
With `O=C1NC(=O)C(c2cnc3ccccn23)=C1c1cn2c3c(cccc13)CN(C(=O)N1CCOCC1)CC2`, the Potency in [2] was 14.7 µM (active); in [7], 16.5 µM (active); in assay [8], 4.65 µM (active).
For `CC(C)C[C@H](NC(=O)c1cc2ccccc2s1)C(=O)N1CCN(C(=O)[C@H](CO)NS(=O)(=O)c2ccc(Cl)cc2Cl)CC1`, the Potency in [3] is 0.0037 µM (active); in assay [4] it was 23.3 µM (active); in assay [7], 13.1 µM (active). The Potency result in assay [6] was “inactive”.
`O=C(c1ccc(F)c(F)c1Nc1ccc(I)cc1F)N1CC(O)([C@H]2CCCCN2)C1`: the Potency in assay [1] is 26.1 µM (active). Further, the Potency result in assay [10] and in assay [6] was “inactive” in each case.
With `CC(C)C[C@@H](C(=O)N[C@H](C(=O)OC1CCCC1)c1ccccc1)[C@H](O)C(=O)NO`, the Potency in [2] is 20.8 µM (active); in [5], 18.5 µM (active); in assay [8], 23.3 µM (active). Also, in assay [3], the Potency entry is “inactive”.
On to `CC(C)CN(C[C@H](O)[C@H](Cc1ccccc1)NC(=O)O[C@H]1CCOC1)S(=O)(=O)c1ccc(N)cc1`, for which the Potency result in [3], in assay [4], in assay [5], in [6] and in assay [7] was “inactive” throughout.
On to `Cc1nn(Cc2ccccc2Cl)c(C)c1CN(C)CC(O)COc1ccc(Cl)cc1` (stereo unspecified), for which, in assay [5], the Potency was 23.3 µM (active). Moreover, the Potency result in assay [6] is “inactive”.
Consider `CCCCn1c(=O)n(Cc2ccccc2F)c(=O)c2[nH]c(Cc3ccc(NC(C)=O)cc3)nc21`, for which the Potency result in [3], in assay [4] and in assay [7] was “inactive” each time. For the same compound, the Potency in assay [6] was 11.7 µM (active).
`CCC[C@H](N[C@@H](C)C(=O)N1[C@@H]2CCCC[C@H]2C[C@H]1C(=O)O)C(=O)OCC`: the Potency result in [2], in [3], in assay [4], in assay [5], in [6] and in [7] was “inactive” each time. In addition, the Potency result in [8] is “inactive”.
In the case of `CN1N=C(N)c2cn([C@@H]3O[C@H](COP(=O)(O)O)[C@@H](O)[C@@H]3O)c3ncnc1c23`, the figures for the Potency in [2], in assay [8] and in assay [9] were 3.69 µM (active), 0.737 µM (active) and 0.827 µM (active), respectively.
As to `CCC(C)SSc1ncc[nH]1` (stereo unspecified), the Potency was 8.27 µM (active) in [2]; 23.3 µM (active) in assay [3]; 13.1 µM (active) in [4]; 13.1 µM (active) in [8]; 20.8 µM (active) in assay [9].
For the compound `COc1ccc2c(c1)c(C1=C(c3c[nH]c4ccccc34)C(=O)NC1=O)cn2CCCN(C)C`, the Potency in assay [2] was 8.27 µM (active); in assay [4], 16.5 µM (active); in [5] it was 23.3 µM (active); in assay [7], 23.3 µM (active); in assay [8], 23.3 µM (active).
For `OCCn1cc(-c2ccc3c(c2)CCC3=NO)c(-c2ccncc2)n1`, the Potency entry in assay [3], in assay [5], in assay [7] and in assay [8] was “inactive” throughout.
Take `Cc1ccc2c(c1)C(=O)[C@]1(O)CCN(c3ccccc3)C1=N2`: the Potency result in assay [3], in assay [4], in assay [5], in [6] and in [7] was “inactive” in each case.
On to `COc1cc2ncnc(Nc3cc(Br)c(O)c(Br)c3)c2cc1OC`, for which the Potency entry in [3], in [6] and in [9] was “inactive” each time.
As for `COC1CCC(C(=O)c2ccc3nc4c(cc3c2)CCCO4)CC1` (stereo unspecified), the Potency entry in [2], in assay [3], in [4], in assay [6] and in assay [7] was “inactive” throughout. Moreover, the Potency in assay [5] is 23.3 µM (active).
As for `Nc1[nH]nc2nnc(-c3c(-c4ccccc4)nn4ccccc34)cc12`, the Potency is 13.1 µM (active) in assay [1] and 16.5 µM (active) in [8]. For the same compound, the Potency result in [5] is “inactive”.
Turning to `CN1CCN(c2ncc(-c3cc(Cl)cc(Cl)c3Cl)c(N)n2)CC1`, the Potency entry in assay [5] and in assay [9] was “inactive” throughout. Moreover, the Potency in assay [7] was 26.1 µM (active).
As for `O=C(CC12CC3CC(CC(C3)C1)C2)Nc1cccc2nc(NCCNCCO)ccc12`, the Potency in assay [2] is 23.3 µM (active); in assay [8], 18.5 µM (active). For the same compound, the Potency entry in assay [4] and in assay [10] was “inactive” throughout.
With `N#CC(=C1Nc2ccccc2S1)c1ccnc(OCc2ccc(CN3CCOCC3)cc2)n1`, the Potency entry in assay [4], in [10] and in assay [9] was “inactive” throughout.
On to `FC(F)(F)c1ccc(C=Cc2nc(COc3ccc(CCCCn4ccnn4)cc3)co2)cc1`, for which the Potency in assay [2] is 1.17 µM (active); in [5] it was 0.261 µM (active). For the same compound, the Potency result in assay [6] was “inactive”.
Consider `COc1cc(CNC(=O)CCCCC=CC(C)C)ccc1O`, for which the Potency entry in [3], in assay [4], in [5] and in assay [7] was “inactive” throughout. The Potency in [8] was 3.29 µM (active).
As for `COc1cc2c(cc1Cc1cccc(Cl)c1F)c(=O)c(C(=O)O)cn2[C@H](CO)C(C)C`, the Potency in assay [2] is 14.7 µM (active); in assay [8], 13.1 µM (active). The Potency result in assay [6] was “inactive”.
In the case of `CCC(=O)OCC(=O)[C@@]1(OC(=O)CC)[C@@H](C)C[C@@H]2[C@H]3CCC4=CC(=O)C=C[C@]4(C)[C@@]3(F)[C@@H](O)C[C@@]21C`, the Potency result in assay [2], in assay [3], in assay [4], in assay [6], in [7] and in assay [9] was “inactive” throughout.
As for `O=c1[nH]nc(OCCCc2ccc(Cl)cc2)c(NCc2cccnc2)c1Br`, the Potency is 16.5 µM (active) in [2] and 5.22 µM (active) in assay [5].
On to `CO[C@H]1/C=C\O[C@@]2(C)Oc3c(C)c(O)c4c(O)c(c(C=NN5CCN(C6CCCC6)CC5)c(O)c4c3C2=O)NC(=O)C(C)=CC=C[C@H](C)[C@H](O)[C@@H](C)[C@@H](O)[C@@H](C)[C@H](OC(C)=O)[C@H]1C`, for which the Potency in assay [2] is 20.8 µM (active); in assay [7], 26.1 µM (active); in [8], 20.8 µM (active). Moreover, the Potency entry in assay [4] and in [6] was “inactive” each time.
As for `Cc1cc(CS(=O)(=O)c2ccccc2)cc(OCc2ccc(CN3CCC[C@H]3CO)cc2)c1`, the Potency result in assay [10] and in assay [6] was “inactive” each time.
